The values that follow come from PubChem BioAssay (NCI).

Test systems include SK-MEL-2 melanoma; EKVX NSCLC; SN12C renal; UO-31 renal; TK-10 renal; ACHN renal; CAKI-1 renal; A498 renal; CCRF-CEM leukemia; MOLT-4 leukemia.
Common to all, as to experiment: NCI-60 one-dose screen, 48 h (100 = growth as untreated, 0 = no growth, -100 = all killed)
What all share (conditions): 10 µM unless noted

The structures appear in SMILES notation. The panel holds about 83,000 compounds, 20% with a hit somewhere; the sample as a whole holds those more often.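 Method: cells in 96-well plates; compound added at one concentration; 48 h incubation; percent growth measured; values under 10 scored active.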 Values without a mark were called inactive. Active and inactive are the calls of the source.

With `CN1CCN(Cc2ccc(NC(=O)c3cncc(C#Cc4cnc(N)cc4C#N)c3)cc2C(F)(F)F)CC1`, the growth in the assay on SK-MEL-2 melanoma is -65.9% (active); in the assay on EKVX NSCLC, 34.3%; in the assay with SN12C renal, 13.5%; in the assay with UO-31 renal, 1.25% (active); in the assay with TK-10 renal, 19.4%; with ACHN renal, 10.3%. Besides, the growth in the assay on CAKI-1 renal is -9.35% (active); in the assay on A498 renal, -8.99% (active); in the assay with CCRF-CEM leukemia it was 6.94% (active); with MOLT-4 leukemia, 4.83% (active).

Regarding `C/C(Cc1ccc(Cl)cc1)=C(\c1ccc(OCCN2CCCCCC2)cc1)c1ccc(OC(=O)c2ccccc2)cc1`, the growth in the assay on SK-MEL-2 melanoma was 77.4%; in the assay on EKVX NSCLC, 78.8%; with SN12C renal, 11.2%; in the assay with UO-31 renal, 24%; with TK-10 renal it was 67%; in the assay with ACHN renal, 68.9%. Also, the growth is 52.6% in the assay on CAKI-1 renal, 76.1% in the assay with A498 renal, -4.75% (active) with CCRF-CEM leukemia and 9.42% (active) in the assay with MOLT-4 leukemia.

Take `CSc1ccc(N2C(=N)C(=S)N(c3ccc(C)cc3)C2=O)cc1`: the growth in the assay with SK-MEL-2 melanoma is 118%; with EKVX NSCLC, 93.9%; in the assay with SN12C renal it was 94%; in the assay on UO-31 renal, 75.5%; in the assay on TK-10 renal it was 109%; with ACHN renal, 88.2%. In addition, the growth was 82.7% in the assay on CAKI-1 renal, 104% in the assay with A498 renal, 80.6% in the assay with CCRF-CEM leukemia and 89.8% in the assay on MOLT-4 leukemia.

On to `CCCCO[C@@H]1C=C2[C@H]3CC(C)(C)C(=O)C[C@]3(C(=O)O[C@@H]3O[C@H](CO[C@@H]4O[C@H](CO)[C@@H](OC5OC(C)C(O)C(O)C5O)[C@H](O)[C@H]4O)[C@@H](O)[C@H](O)[C@H]3O)CC[C@@]2(C)[C@]2(C)CC[C@H]3C(C)(C)C(=O)CC[C@]3(C)[C@@H]12` (stereo not given in full), for which the growth in the assay with SK-MEL-2 melanoma was 64.3%; in the assay on EKVX NSCLC, 87.1%; in the assay with SN12C renal it was 81.2%; in the assay on UO-31 renal, 19.4%; with TK-10 renal, 61.6%; in the assay on ACHN renal, 22.9%. Further, the growth in the assay with CAKI-1 renal is 50.8%; in the assay on A498 renal, 93.9%; in the assay on CCRF-CEM leukemia, 43.3%; in the assay with MOLT-4 leukemia, 51.5%.

As for `FC(F)(F)c1[nH]ncc1-c1nc2ccc3[nH]ncc3c2c2c1CCCC2`, the growth with SK-MEL-2 melanoma was -18.4% (active); in the assay with EKVX NSCLC it was 3.77% (active); with SN12C renal it was 12.5%; in the assay on UO-31 renal it was -26.8% (active); in the assay on TK-10 renal it was 1.15% (active); in the assay on ACHN renal it was 5.04% (active). Besides, the growth in the assay with CAKI-1 renal was 9.85% (active); in the assay on A498 renal, -60.5% (active); in the assay on CCRF-CEM leukemia, 6.43% (active); with MOLT-4 leukemia, -30% (active).

Take `C#CCOc1cccc(Nc2ncnc3c2ncn3C2CCN(C(=O)CCl)C2)c1` (stereo not given): the growth with SK-MEL-2 melanoma is -0.328% (active); in the assay on EKVX NSCLC, 5.11% (active); in the assay on SN12C renal, -71.3% (active); in the assay with UO-31 renal it was -97.8% (active); in the assay with TK-10 renal, -83.8% (active); with ACHN renal, -98.9% (active). Moreover, the growth with CAKI-1 renal is -97.4% (active); in the assay with A498 renal it was 85.9%; in the assay with CCRF-CEM leukemia, -28% (active); in the assay with MOLT-4 leukemia, -26.8% (active).

On to `COC(=O)c1c(C)nc(C)c2c1C(=O)C=C(NCc1ccccc1)C2=O`, for which the growth in the assay with SK-MEL-2 melanoma is 72.8%; in the assay with EKVX NSCLC it was 71.5%; in the assay on SN12C renal it was 88.6%; in the assay with UO-31 renal, 74.2%; in the assay on TK-10 renal, 119%; in the assay with ACHN renal, 76%. In addition, the growth in the assay on CAKI-1 renal was 81.5%; with A498 renal it was 124%; in the assay with CCRF-CEM leukemia it was 89.1%; in the assay with MOLT-4 leukemia, 75.9%.

Turning to `COc1cc(/C=C/C(=O)c2cc(OC)c(OC)c(OC)c2)ccc1Oc1nc2c(c(=O)n(C)c(=O)n2C)n1C`, the growth in the assay on SK-MEL-2 melanoma is 76.3%; in the assay on EKVX NSCLC it was 1.98% (active); in the assay with SN12C renal, 11.6%; with UO-31 renal, -92.1% (active); in the assay with TK-10 renal it was -8.16% (active); in the assay on ACHN renal, -21.9% (active). Further, the growth in the assay with CAKI-1 renal was -47.2% (active); with A498 renal it was 29.4%; in the assay on CCRF-CEM leukemia, 5.81% (active); in the assay with MOLT-4 leukemia, 2.13% (active).

As to `COc1ccc(-c2cc(-c3cn(-c4cccc(Cl)c4)nc3-c3ccc(OC)cc3)on2)cc1`, the growth in the assay on SK-MEL-2 melanoma was 86.8%; in the assay with EKVX NSCLC, 98.8%; in the assay with SN12C renal, 89%; with UO-31 renal, 77.3%; in the assay with TK-10 renal, -45.1% (active); in the assay on ACHN renal, 101%. For the same compound, the growth in the assay on CAKI-1 renal is 93.5%; in the assay with A498 renal it was 78.6%; with CCRF-CEM leukemia it was 88.1%; in the assay on MOLT-4 leukemia, 77%.

For `O=C(Nc1cc(Cl)cc(Cl)c1)Oc1c(Cl)c(Cl)c(Cl)c(Cl)c1Cl`, the growth is 64% with SK-MEL-2 melanoma; 64.2% in the assay on EKVX NSCLC; 71.2% in the assay on SN12C renal; 58.4% with UO-31 renal; 113% with TK-10 renal; 65.8% in the assay on ACHN renal. In addition, the growth in the assay with CAKI-1 renal was 68.1%; with A498 renal, 19.6%; in the assay with CCRF-CEM leukemia, 47.7%; in the assay with MOLT-4 leukemia, 63.5%.

For `Cn1c2ccccc2c2c3c(c4c5cc(Br)ccc5n(C)c4c21)C(=O)N(O)C3=O`, the growth in the assay on SK-MEL-2 melanoma is 56.3%; with EKVX NSCLC, 88.5%; with SN12C renal, -53.2% (active); with UO-31 renal it was 2.59% (active); in the assay with TK-10 renal, 90.3%; in the assay on ACHN renal it was -23% (active). Moreover, the growth is -22.4% (active) with CAKI-1 renal, 103% in the assay with A498 renal, -22.2% (active) with CCRF-CEM leukemia and -21.4% (active) in the assay on MOLT-4 leukemia.

Take `O=[N+]([O-])c1ccccc1Sc1ccccc1[N+](=O)[O-]`: the growth is 97.2% in the assay with SK-MEL-2 melanoma; 91.2% in the assay with EKVX NSCLC; 99.3% in the assay on SN12C renal; 75.5% in the assay on UO-31 renal; 85.2% with TK-10 renal; 102% in the assay with ACHN renal. For the same compound, the growth in the assay with CAKI-1 renal is -54.5% (active); in the assay on A498 renal, 81.2%; with CCRF-CEM leukemia, 107%; in the assay with MOLT-4 leukemia it was 94.8%.

In the case of `CC1=Nc2cnc(Nc3ccc(N4CCCCC4)cc3)nc2Nc2ccccc21`, the growth is 86% in the assay on SK-MEL-2 melanoma; 68.8% with EKVX NSCLC; 69.7% with SN12C renal; 49.7% in the assay with UO-31 renal; 97.3% in the assay with TK-10 renal; 68.1% in the assay with ACHN renal. Further, the growth in the assay with CAKI-1 renal is 79.3%; in the assay with A498 renal, 55.8%; in the assay on CCRF-CEM leukemia it was 31.5%; in the assay on MOLT-4 leukemia, 26.7%.
